# Publication PMC4336329 (PLoS ONE, 2015)
# In all, about 310,000 compounds went through this assay and about 14,000 (4.5%) showed an effect of 50% or more. The effect is printed as a negative number. This excerpt belongs to a sample that is enriched for strong results.
# Molecular target: human ether-à-go-go-related gene (hERG) potassium channel (human, UniProt Q12809)
# Experiment: primary screen, population patch clamp on CHO cells stably expressing hERG; higher = less effect of the substance
# 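Also: peak tail current of the secondary pulse compared with the same well before compound.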
# human ether-à-go-go-related gene (hERG) potassium channel, sequence (Q12809 whole entry, looked up): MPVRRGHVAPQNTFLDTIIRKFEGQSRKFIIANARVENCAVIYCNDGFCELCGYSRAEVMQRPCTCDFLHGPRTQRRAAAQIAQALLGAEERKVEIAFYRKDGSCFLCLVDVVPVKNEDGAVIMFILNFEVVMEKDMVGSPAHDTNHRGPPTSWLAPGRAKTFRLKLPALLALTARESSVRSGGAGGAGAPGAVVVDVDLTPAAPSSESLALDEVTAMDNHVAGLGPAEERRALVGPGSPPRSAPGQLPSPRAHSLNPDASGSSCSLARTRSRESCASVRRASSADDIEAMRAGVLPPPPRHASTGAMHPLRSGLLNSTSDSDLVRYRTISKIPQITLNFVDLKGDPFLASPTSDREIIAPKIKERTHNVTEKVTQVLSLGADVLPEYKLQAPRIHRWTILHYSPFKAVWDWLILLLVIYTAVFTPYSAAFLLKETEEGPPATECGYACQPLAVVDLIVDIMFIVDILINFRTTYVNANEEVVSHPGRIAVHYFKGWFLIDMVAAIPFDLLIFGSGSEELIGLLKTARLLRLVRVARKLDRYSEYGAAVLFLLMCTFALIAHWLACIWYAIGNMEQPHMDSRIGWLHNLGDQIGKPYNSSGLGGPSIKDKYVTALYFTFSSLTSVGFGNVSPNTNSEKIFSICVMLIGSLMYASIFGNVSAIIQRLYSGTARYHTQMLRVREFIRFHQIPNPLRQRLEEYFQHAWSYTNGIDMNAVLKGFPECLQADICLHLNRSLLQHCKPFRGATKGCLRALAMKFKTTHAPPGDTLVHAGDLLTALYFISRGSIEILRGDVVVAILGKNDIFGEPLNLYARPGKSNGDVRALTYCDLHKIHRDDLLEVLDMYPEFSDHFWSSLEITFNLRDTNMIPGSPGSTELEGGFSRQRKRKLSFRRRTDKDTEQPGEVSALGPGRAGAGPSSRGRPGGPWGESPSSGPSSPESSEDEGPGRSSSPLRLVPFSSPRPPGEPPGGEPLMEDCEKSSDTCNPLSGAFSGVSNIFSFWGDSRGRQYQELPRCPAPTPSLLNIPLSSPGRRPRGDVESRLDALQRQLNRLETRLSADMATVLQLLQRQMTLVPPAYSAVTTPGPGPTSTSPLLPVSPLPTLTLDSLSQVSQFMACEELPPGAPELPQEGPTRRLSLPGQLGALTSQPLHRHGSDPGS
row,Compound,"hERG current change (%, negative = inhibition) at 10uM [%]"
1,CCCC1(c2ccccc2)NC(=O)N(CC(=O)c2[nH]c(C)c(C(=O)OCC)c2C)C1=O (stereo not shown),12.5
2,N#CCCN1CCN(Cc2cc(-c3ccccc3)ccc2O)CC1,-48.8
3,CCN(CC)S(=O)(=O)c1ccc(N2CCCCC2)c(NC(=O)c2ccncc2)c1,-29.5
4,CCOc1ccccc1N1C(=O)NC(=O)C(CCc2ccncc2)(CCc2ccncc2)C1=O,-29.6
5,O=C(COC(=O)c1cccc(C(=O)OCC(=O)NCc2ccc(F)cc2)n1)NCc1ccc(F)cc1,-15.5
6,Brc1ccccc1OCCNCc1ccccc1.O=C(O)C(=O)O,-29.8
7,CN(C)c1cc(-c2ccc(C#N)cc2)oc(=O)c1Cl,-50.1
8,C[C@@H](C(=O)O)[C@H]1C[C@]1(C)[C@H](NC(=O)OCc1ccccc1)c1ccccc1,4.41
9,O=C(COc1ccccc1)NCC(=O)N/N=C/c1ccc(Br)cc1,-14.6
10,Brc1cccc(CNc2nc3ccccc3n2CCN2CCOCC2)c1,-76.3
11,CCn1c(=O)c([N+](=O)[O-])c(NC2CCS(=O)(=O)C2)c2ccccc21 (stereo not shown),5.85
12,CCOC(=O)C1(Cc2ccc(OC)cc2)CCN(C(=O)c2cncs2)CC1,-17.6
13,CSc1ccc(CN2CCN(S(=O)(=O)Cc3ccccc3)CC2)cc1,1.28
14,CCOc1ccc(OCCC(=O)OCC(=O)N2CCN(c3ccc(OC)cc3)CC2)cc1,6.92
15,O=C(CCNC(=O)c1ccc([N+](=O)[O-])cc1)Nc1ccc(N2CCOCC2)cc1N1CCOCC1,-4.63
16,CCN1CCN(C(=O)/C=C/c2ccc(C(C)C)cc2)CC1,-35.2
17,CSCc1ccc(C(=O)NC(C)c2ccc(-n3ccnc3)cc2)cc1 (stereo not shown),-56
18,CS(=O)(=O)N1CCN(C(=O)c2csc3ccccc23)CC1,2.35
19,COc1cccc(OC)c1CN1CCCC(C(=O)c2ccccc2SC)C1 (stereo not shown),-72.6
20,CC1(C)Oc2ccc(C(=O)N3CCOCC3)cc2N(CC(=O)N2CCOCC2)C1=O,18.7
21,CCn1c(CCCNC(=O)c2ccc(F)cc2)nc2ccccc21,-41.3
22,Cc1ccc(-c2nnc3ccc(SCC(=O)NCc4ccco4)nn23)cc1,-6.59
23,COc1cccc(N2CCN(c3ccc4nnc(CCC(=O)N5CCN(C)CC5)n4n3)CC2)c1,-1.62
24,Cc1ccsc1C1C(C#N)=C(N)OC2=C1C(=O)CC(C)(C)C2 (stereo not shown),-6.69
25,O=C(NCCS(=O)c1ccc(Cl)cc1)c1cccc(Cl)c1 (stereo not shown),-12.2
26,O=C(Cn1cnc2c(nnn2Cc2ccc(F)cc2)c1=O)NCc1ccco1,-18.2
27,C=CCNC(=O)/C(C#N)=C/c1c(N2CCCCCC2)nc2ccccn2c1=O,-59.6
28,COc1ccc(C(=O)NCC(=O)N/N=C(C)\C=C\c2ccccc2)cc1OC,-19.3

row,Compound,"hERG current change (%, negative = inhibition) at 10uM [%]"
1,COc1cccc(CC(=O)OCC(=O)N(C)CC(=O)Nc2ccc(F)cc2)c1,-9.44
2,CCCC(=O)Nc1nc2c(c(=O)[nH]1)CCCC2,10.2
3,Cc1cc(N2CCN(c3ccc(F)cc3)CC2)n2ncnc2n1,-57.6
4,Cc1cc(C)n(CCOc2ccc(Br)cc2)n1,1.08
5,COc1cc(OC)cc(C(=O)N2CCC(N3CCN(c4ccccc4)CC3)CC2)c1,-26.9
6,COc1cc(OC)c(NC(=O)CN(C)S(=O)(=O)c2ccc3[nH]c(=O)oc3c2)cc1Cl,3.44
7,CCN(CC)C(=O)C1CCN(Cc2cn(C)nc2-c2ccc(Oc3ccccc3)cc2)CC1,-46.9
8,CCOC(=O)c1cnc2c(C(=O)OC)cccc2c1NCCN1CCOCC1,-70
9,CCc1ccc(Nc2n[n+](-c3ccccc3)c(-c3cc(OC)c(OC)cc3Br)s2)cc1.[Cl-],-55
10,CC1Cc2ccccc2N1CC(=O)Nc1ccc(S(N)(=O)=O)cc1 (stereo not shown),-6.21
11,COc1ccc(OCC(=O)O/N=C(\N)c2ccc(OC)c(OC)c2)cc1,7.84
12,Cc1nc2ccccc2c2oc(C(=O)NCCCN3CCCC(C)C3)cc12 (stereo not shown),-19
13,CC(Oc1ccc2c(-c3ccccc3)cc(=O)oc2c1)C(=O)NCCCn1ccnc1 (stereo not shown),-52.5
14,CCOc1ccc(-n2c(SCC(=O)NC)nnc2-c2ccco2)cc1,-27.5
15,CC(=O)c1ccc2c3c(cccc13)CC2,2.96
16,CCN(c1ccccc1)S(=O)(=O)c1ccc(Cl)c(NC(=O)CN2CCN(C)CC2)c1,-59.2
17,CCOc1cccc(-c2cc(=O)[nH][nH]2)c1,1.58
18,CN1CCN(C(=O)/C=C/c2ccccc2)CC1,4.5
19,CCOC(=O)c1cnc(-n2nc(C)cc2C)nc1NC1CCCC1,-26.2
20,O=S(=O)(Nc1cccc2ccccc12)c1cccc2nonc12,3.98
21,CC(Oc1ccc(Cl)cc1Cl)C(=O)NCCCn1ccnc1 (stereo not shown),-28
22,O=C(c1ccco1)N1CCN(Cc2ccc(Cl)cc2)CC1,-14
23,COc1cccc(CN(CC(=O)NCC2CCCO2)C(=O)CNS(=O)(=O)c2ccccc2)c1 (stereo not shown),7.52
24,Cc1ccc(NC(=O)CN(C)S(=O)(=O)c2cccc3cccnc23)c(C)c1,4.3
25,CCCCC[C@H]1CN(CCCC)C(=O)[C@@H]1CC(=O)NCc1ccc(OC)cc1,-71
26,CCc1nc(SCc2ccccc2C)n[nH]1,26.9
27,CN(C)CCN(C(=O)C1=COCCO1)c1nc2ccc(Cl)cc2s1.Cl,-73.1
